Where “and” joins values, the source holds several entries; their conditions need not be identical. Equal values may be shown once. Where a name gives a salt, the structure may show the parent alone. About 620 (11%) of roughly 5,800 compounds showed activity. The entries come from a sample that favours actives as a whole. A number with no mark means an inactive call.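 How the source made its calls: active = score above a cut-off or among the top three wells of a plate; in these data no inactive exceeds 0.85.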

From the supplement of paper PMC9135407 come the findings set out here.

In the experiment the test system is primary human hepatic stellate cells (donor 1). Put plainly: scaled lipid accumulation score (0 = DMSO-like, 1 = nortriptyline-like); higher = stronger HSC inactivation (lipid re-accumulation), active = hit call of the paper. The following applies: 48 h. The method, then:
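Primary lipid accumulation screen in primary human hepatic stellate cell myofibroblasts (donor 1, passage 8) in 384-well plates. 100 nL of library compound was pin-transferred into 30 µL medium in duplicate, and cells were treated for 48 h. The 'Scaled' score combines distance from plate baseline, toxicity and reproducibility penalties, and is normalised to nortriptyline (positive) and DMSO (negative) controls on each plate. A hit is defined as scaled >0.85 or among the top 3 wells per plate.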

Setting [1] is: library stock concentration: 3.33 mM.
The mark [2] stands for this setting: library stock concentration: 10 mM.
Setting [3] is: library stock concentration: 1 mM.
[4] abbreviates: library stock concentration: 80 uM.
Setting [5] is: library stock concentration: 400 uM.
[6] abbreviates: library stock concentration: 2 mM.
[7] abbreviates: library stock concentration: 6.9 mM.

As to `O=C(Oc1ccc([N+](=O)[O-])cc1)N1CCC(C(O)(c2ccc3c(c2)OCO3)c2ccc3c(c2)OCO3)CC1`, the “scaled lipid accumulation score” value was at most 0 under setting [1] and at most -0.001 under setting [2].

Turning to `O=[N+]([O-])/C=C/c1ccc2c(c1)OCO2`, the “scaled lipid accumulation score” value under setting [2] is 0.967 (active).

As for `O=[N+]([O-])/C=C/c1ccc2c(c1)OCO2` [Syk Inhibitor III], under setting [1], the “scaled lipid accumulation score” value is 0.609.

In the case of `c1cc2c(cc1[C@H]1OC[C@H]3[C@@H]1CO[C@@H]3c1ccc3c(c1)OCO3)OCO2` [Sesamin], the “scaled lipid accumulation score” value is, setting by setting: under setting [1], at most 0; under setting [2], at most 0.

On to `O=[N+]([O-])C=Cc1ccc2c(c1)OCO2`, for which the “scaled lipid accumulation score” value under setting [1] was 1.44 (active) and the “scaled lipid accumulation score” value under setting [2] was 0.901 (active).

`C=CCc1ccc2c(c1)OCO2` [Safrole]: the “scaled lipid accumulation score” value under setting [2] is 0.109.

For `C=C1C/C(=C/C)C(=O)O[C@@H]2CCN3CC=C(COC(=O)[C@]1(C)O)[C@H]23` [Seneciphylline], the “scaled lipid accumulation score” value was at most 0.

As to `CCCCC/C=C\C/C=C\C/C=C\C/C=C\CCCC(=O)NOCCO` [oxy-Arachidonoyl Ethanolamide], the “scaled lipid accumulation score” value under setting [3] was 0.014.

Regarding `C[C@H](N)C(=O)N[C@@H](C)C(=O)N[C@@H](Cc1ccccc1)C(=O)CCl`, under “library stock concentration: 14.7 mM”, the “scaled lipid accumulation score” value was 0.708.

Consider `CCCCCCCCCCCCCC(=O)O[C@@H]1[C@@H](C)[C@@]2(O)[C@@H](C=C(CO)C[C@]3(O)C(=O)C(C)=C[C@@H]23)[C@@H]2C(C)(C)[C@]12OC(C)=O` [Phorbol 12-myristate 13-acetate] [listing 1 of 2 here], for which the “scaled lipid accumulation score” value under setting [2] is at most 0.

For the compound `CC(=O)O[C@@]12C[C@@H](C)[C@@]3(O)[C@@H](C=C(CO)C[C@]4(O)C(=O)C(C)=C[C@@H]34)[C@@H]1C2(C)C` [Prostratin], the “scaled lipid accumulation score” value under setting [3] was 0.583 (active).

With `CCCCCCCCCCCCCC(=O)O[C@@H]1[C@@H](C)[C@@]2(O)[C@@H](C=C(CO)C[C@]3(O)C(=O)C(C)=C[C@@H]23)[C@@H]2C(C)(C)[C@]12OC(C)=O` [Phorbol 12-myristate 13-acetate] [listing 2 of 2 here], the “scaled lipid accumulation score” value (library stock concentration: 8.1 mM) is 0.934 (active).

As to `CC(=O)O[C@@H]1CC[C@@]2(C)[C@@H](CC[C@@H]3[C@@H]2CC[C@]2(C)C(=O)CC[C@@H]32)C1` [Androsterone acetate], the “scaled lipid accumulation score” value under setting [2] was at most -0.027.

As for `C=CCN1CC[C@]23c4c5ccc(O)c4O[C@H]2/C(=N/N=C2\CC[C@@]4(O)[C@H]6Cc7ccc(O)c8c7[C@@]4(CCN6CC=C)[C@H]2O8)CC[C@@]3(O)[C@H]1C5` [Naloxonazine 2HCl], the “scaled lipid accumulation score” value (library stock concentration: 3.1 mM) is 0.144.

`N[C@@H]1C[C@H]1c1ccccc1.N[C@H]1C[C@@H]1c1ccccc1` [Tranylcypromine]: the “scaled lipid accumulation score” value was at most 0 under setting [4]; at most 0 under setting [5]; at most 0 under setting [6]; at most 0 under setting [2]; at most -0.003 (library stock concentration: 15 mM).

For the compound `N[C@@H]1C[C@H]1c1ccccc1.N[C@H]1C[C@@H]1c1ccccc1` [Tranylcypromine sulfate], the “scaled lipid accumulation score” value is, setting by setting: (library stock concentration: 8.6 mM) at most 0; under setting [2], at most 0.

On to `C=C(C)[C@@H]1CCC(C)=C[C@H]1C1=C(O)C(=O)C(CCCCC)=CC1=O`, for which the “scaled lipid accumulation score” value under setting [3] was 0.055.

As for `CC1=C2C(=CO[C@H](C)[C@H]2C)C(O)=C(C(=O)O)C1=O` [Citrinin], the “scaled lipid accumulation score” value under setting [2] is at most 0.

Take `Cn1c2cccc(=O)c-2nc2ccccc21` [Pyocyanin]: under setting [3], the “scaled lipid accumulation score” value is at most 0.

Regarding `CC(=O)OC1CN2CCC1CC2` (centres undefined), under setting [2], the “scaled lipid accumulation score” value is 0.001.

Regarding `CCCCC/C=C\C/C=C\C/C=C\C/C=C\CCCC(=O)NC1CC1` [Arachidonoyl Cyclopropylamide], the “scaled lipid accumulation score” value under setting [3] is at most 0.

For the compound `CN(C(=O)Cc1ccccc1)C(CN1CCCC1)c1ccccc1` (centres undefined) [N-MPPP Hydrochloride], the “scaled lipid accumulation score” value under setting [2] is 0.172.

In the case of `CN(C(=O)Cc1ccc(Cl)c(Cl)c1)C(CN1CCCC1)c1cccc(OCC(=O)O)c1` (centres undefined) [ICI 204,448 hydrochloride], the “scaled lipid accumulation score” value under setting [2] was 0.053.

Regarding `CN(C(=O)Cc1ccc(Cl)c(Cl)c1)[C@H](CN1CCCC1)c1ccccc1.Cl` [ICI-199,441 hydrochloride], under setting [2], the “scaled lipid accumulation score” value was 1.58 (active).

For `CCCCCc1cc(O)c2c(c1)OC(C)(C)C1CCC(C(=O)O)=CC21` (centres undefined) [Tetrahydrocannabinol-7-oic acid], the “scaled lipid accumulation score” value under setting [3] is at most -0.021.

As for `COc1cc(CNC(=O)CCCCCCC(C)C)c(I)cc1O`, the “scaled lipid accumulation score” value under setting [3] was at most 0.

Consider `COc1cc2c3cc1Oc1cc(ccc1O)C[C@@H]1c4c(cc(OC)c(O)c4Oc4cccc(c4)C[C@@H]3N(C)CC2)CC[N+]1(C)C` [Tubocurarine chloride pentahydrate (+)], for which the “scaled lipid accumulation score” value was 0.039.

On to `COc1ccc2[nH]c3c(c2c1)CCNC3` [6-Methoxy-1,2,3,4-tetrahydro-9H-pyrido[3,4b] indole], for which, under setting [2], the “scaled lipid accumulation score” value was 0.691.

For `O=c1ccc2[nH]cc(C3=CCNCC3)c2[nH]1`, the “scaled lipid accumulation score” value under setting [2] is 0.084 and ≤ -0.006.

Regarding `CCCOc1ccc2[nH]cc(C3=CCNCC3)c2n1`, the “scaled lipid accumulation score” value under setting [2] is 0.748.

`COc1ccc2[nH]cc(C3=CCNCC3)c2c1.COc1ccc2[nH]cc(C3=CCNCC3)c2c1.O=C(O)CCC(=O)O`: the “scaled lipid accumulation score” value under setting [2] is 1.68 (active).

With `N#Cc1ccc(N2CCN(C(=O)COc3ccc4[nH]cc(CCN)c4c3)CC2)cc1` [Donitriptan hydrochloride], the “scaled lipid accumulation score” value under setting [2] was at most 0.

For the compound `CN1CC[C@@H]2CN3CCc4cccc(c43)[C@@H]2C1` [SDZ SER 082 fumarate], the “scaled lipid accumulation score” value under setting [2] was at most -0.006.

For `CCCCCC(=O)N[C@H]1CCOC1=O` [N-hexanoyl-L-Homoserine lactone], the “scaled lipid accumulation score” value under setting [3] is at most 0.

Take `CO[C@H](C/C=C\C=C\CC/C=C/C[C@H](C)/C=C/C(=C\C(=O)O)CC(=O)O)/C(C)=C\C=C(/C)C(=O)O` [Bongkrekic acid]: the “scaled lipid accumulation score” value under setting [3] was at most -0.014.

For `N#CC(C#N)=Cc1ccc(O)cc1` [Tyrphostin-8], the “scaled lipid accumulation score” value (library stock concentration: 29.4 mM) is at most -0.012.

Take `CC(Cc1ccc(OCC(=O)O)cc1)NCC(O)c1cccc(Cl)c1` (centres undefined): the “scaled lipid accumulation score” value under setting [2] was 0.056.

For the compound `COc1ccc(CC2c3cc(OC)c(OC)cc3CCN2C)cc1OC` (racemic) [Laudanosine (R,S)], the “scaled lipid accumulation score” value was at most 0.

For the compound `COc1cc2c(cc1O)[C@@H]1Cc3ccc(OC)c(O)c3CN1CC2` [Scoulerine], the “scaled lipid accumulation score” value was 0.07.

Regarding `COc1cc2c(cc1O)C(CCc1ccc(Cl)cc1)N(C)CC2.Cl` (centres undefined), the “scaled lipid accumulation score” value under setting [2] was 0.872 (active).

As to `C/C1=C/C(=O)O[C@@H]2C[C@@H](CC[C@H](C)/C=C\CC1)O[C@@](O)([C@@H]1CSC(=O)N1)C2` [Latrunculin B], under “library stock concentration: 12.6 mM”, the “scaled lipid accumulation score” value is 0.632.

As for `CCCCC/C=C\C/C=C\C/C=C\C/C=C\CCCC(=O)N[C@@H](C)CO` [S-1 Methanandamide], the “scaled lipid accumulation score” value under setting [3] was at most 0.

With `CN1C2CC(=O)CC1C(O)C2` (centres undefined) [6-Hydroxytropinone], the “scaled lipid accumulation score” value was at most 0.

For `CN1[C@@H](C[C@@H](O)c2ccccc2)CCC[C@H]1C[C@H](O)c1ccccc1` [Lobelanidine hydrochloride], the “scaled lipid accumulation score” value is 0.194.

On to `O=C(O)C1=CCCN(CCOC(c2ccc(C(F)(F)F)cc2)c2ccc(C(F)(F)F)cc2)C1` [CI 966 hydrochloride], for which the “scaled lipid accumulation score” value under setting [2] is at most -0.006.

`O=C1C=C2C(C(C)=C1O)=CC=C3[C@]2(CCC4([C@@H]5C[C@@](CC[C@@]5(CC[C@]34C)C)([C@@](O)=O)C)C)C` (some centres undefined) [Celastrol]: the “scaled lipid accumulation score” value was 1.14 (active) under setting [6] and 1.14 (active) under setting [2].

Consider `CC1=C(O)C(=O)C=C2C1=CC=C1[C@@]2(C)CC[C@@]2(C)[C@@H]3C[C@](C)(C(=O)O)CC[C@]3(C)CC[C@]12C` [Celastrol] [listing 1 of 2 here], for which the “scaled lipid accumulation score” value under setting [3] was 1.34 (active).

As for `CC1=C(O)C(=O)C=C2C1=CC=C1[C@@]2(C)CC[C@@]2(C)[C@@H]3C[C@](C)(C(=O)O)CC[C@]3(C)CC[C@]12C` [Celastrol] [listing 2 of 2 here], the “scaled lipid accumulation score” value is, setting by setting: under setting [4], 0.019; under setting [5], 0.093; under setting [2], 0.392.

Regarding `CN1CCN(C(=O)O[C@H]2c3nccnc3C(=O)N2c2ccc(Cl)cn2)CC1` [Eszopiclone], the “scaled lipid accumulation score” value under setting [2] is at most 0.

In the case of `CN1CCN(C(=O)O[C@H]2c3nccnc3C(=O)N2c2ccc(Cl)cn2)CC1`, under setting [2], the “scaled lipid accumulation score” value was 0.134.

Take `C#CCN[C@H](C)Cc1ccccc1` [R-(-)-Desmethyldeprenyl hydrochloride]: under setting [2], the “scaled lipid accumulation score” value was at most 0.

`CC[C@@H]1C=CC=CC[C@H](C)[C@@H](O)[C@@H](C)C(=O)[C@H](C)[C@@H](O)[C@H](C)C(=O)[C@H](C)[C@@H](O)[C@H](C)C=CC(=O)O[C@H]2[C@@H](C)[C@@H](CC1)O[C@@]1(CC[C@@H](C)[C@@H](C[C@H](C)O)O1)[C@@H]2C`: the “scaled lipid accumulation score” value under setting [2] is at most 0.

With `CC(C(=O)OC1CC2CCC(C1)N2C)c1ccc(Br)cc1.O=C(O)/C=C\C(=O)O` (centres undefined) [PG-9 maleate], the “scaled lipid accumulation score” value under setting [2] is 0.958 (active).

On to `CN1[C@@H]2CC[C@H]1C[C@@H](OC(=O)[C@H](CO)c1ccccc1)C2` [L-Hyoscyamine], for which the “scaled lipid accumulation score” value under setting [2] was at most -0.07.

For the compound `CCC(Oc1ccc(Cl)cc1)C(=O)OC1CC2CCC(C1)N2C.O=C(O)/C=C\C(=O)O` (centres undefined) [SM-21 maleate], the “scaled lipid accumulation score” value under setting [2] was 0.886 (active).

As for `COc1ccc(C(=O)OC2C[C@H]3CC[C@@H](C2)N3C)cc1OC` (some centres undefined) [Convolamine hydrochloride], the “scaled lipid accumulation score” value is 0.027.

As for `CN1[C@@H]2CC[C@H]1CC(OC(=O)N1Cc3ccccc3NC1=O)C2` (some centres undefined) [DAU 5884 hydrochloride], the “scaled lipid accumulation score” value under setting [2] was at most -0.001.

With `CN1[C@@H]2CC[C@H]1C[C@@H](OC(=O)C(CO)c1ccccc1)C2` (some centres undefined) [Atropine sulfate], the “scaled lipid accumulation score” value is, setting by setting: (library stock concentration: 5.2 mM) 0.019; under setting [7], 0.018; under setting [2], 0.196 and ≤ 0.

Take `CN1[C@@H]2CC[C@H]1C[C@@H](OC(=O)C(CO)c1ccccc1)C2` (some centres undefined) [Atropine]: the “scaled lipid accumulation score” value by setting is: under setting [1], at most 0; under setting [2], at most 0.

For `CN1[C@@H]2CC[C@H]1C[C@@H](OC(=O)C(CO)c1ccccc1)C2` (some centres undefined), the “scaled lipid accumulation score” value under setting [2] was at most 0.

`CN1[C@@H]2CC[C@H]1C[C@@H](OC(=O)C(CO)c1ccccc1)C2` (some centres undefined) [Atropine sulfate monohydrate]: the “scaled lipid accumulation score” value was 0.118.

Take `CN1[C@@H]2CC[C@H]1C[C@@H](OC(=O)[C@H](CO)c1ccccc1)C2` [Hyoscyamine (L)]: the “scaled lipid accumulation score” value was at most 0.

In the case of `CN1[C@@H]2CC[C@H]1C[C@@H](OC(=O)[C@H](CO)c1ccccc1)C2` [Hyoscyamine], the “scaled lipid accumulation score” value reads like this: under setting [1], at most 0; under setting [7], at most -0.001; under setting [2], ≤ 0 and 0.017.
